The results in this text go back to PubChem BioAssay (NCI).

Assay in all cases: NCI-60 one-dose screen, 48 h (100 = growth as untreated, 0 = no growth, -100 = all killed)
Holding throughout (settings): 10 µM unless noted

Test [1] deals with SR leukemia.
Test [2] has as its system RPMI-8226 leukemia.
Test [3] has as its system OVCAR-8 ovarian.
In test [4] the test system is OVCAR-5 ovarian.
Test [5] deals with OVCAR-4 ovarian.
Test [6] has as its system SK-OV-3 ovarian.
In test [7] the test system is IGROV1 ovarian.
Test [8] relates to OVCAR-3 ovarian.
The test system of test [9] is HS 578T breast.
For test [10], the system named is NCI/ADR-RES ovarian.
The test system of test [11] is BT-549 breast.
For test [12], the system named is MDA-MB-435 melanoma.
The subject of test [13] is SW-620 colon.
The test system of test [14] is MCF7 breast.
For test [15], the system named is HCT-116 colon.
Test [16] has as its system HCC-2998 colon.
Test [17] concerns KM12 colon.
Test [18] deals with T-47D breast.

The structures appear in SMILES notation. This is part of a sample that, as a whole, favours compounds with a hit. Of some 83,000 tested, about 20% had one in any assay.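 The test compound was applied at a single concentration to cells in 96-well plates for 48 hours, and percent growth was recorded.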 Unmarked numbers belong to inactive results. Activity calls are given as the source filed them. Rule for the calls: active = growth percent below 10; inactive = the rest.

For the compound `CC(=O)Nc1ccc(C(=O)/C=C/c2ccc(N(C)C)cc2)cc1`, the growth was 96.6% in [1]; 102% in test [2]; 102% in [3]; 106% in test [4]; 109% in test [5]; 101% in test [6]. Further, the growth in test [7] was 95.4%; in [8], 105%; in [9] it was 101%; in test [10], 99.3%; in test [11], 101%; in [12], 98.1%. The growth was 110% in [13]; 78.3% in test [14]; 102% in test [15]; 102% in [16]; 97.7% in [17].

For `C#CCCCCCCC[C@@H]1OC(=O)[C@H]([C@@H](C)CC)NC(=O)[C@H]([C@@H](C)CC)NC(=O)CC(=O)[C@@H]1C`, the growth is 82.2% in test [1]; 89.4% in test [2]; 101% in test [3]; 90.6% in [4]; 97.6% in test [5]; 103% in [6]. In addition, the growth in test [7] was 89.5%; in test [8], 101%; in test [9], 90.1%; in test [10], 94.9%; in test [12], 105%; in test [13], 98.2%. In addition, the growth in [14] was 95.4%; in [15] it was 93.4%; in test [16] it was 106%; in test [17] it was 100%.

For the compound `Cc1nc2c(nnn2-c2ccccc2)c2nc(-c3ccc(Cl)cc3)oc(=O)c12`, the growth is 103% in test [1]; 108% in test [2]; 110% in test [3]; 104% in test [4]; 114% in test [5]; 119% in test [6]. Besides, the growth in test [7] is 111%; in test [8] it was 118%; in test [9], 107%; in [10], 113%; in test [11], 107%; in test [12] it was 106%. In addition, the growth in [13] was 107%; in [14] it was 95.2%; in test [15], 109%; in [16], 111%; in test [17], 113%.

Take `CC(C)OC(=O)c1ccc2n1CCCc1cnc(Nc3ccccc3)nc1-2`: the growth in test [1] is 35.4%; in [2], 58.4%; in [3], 82.4%; in [4], 93.8%; in test [5] it was 61.4%; in test [6], 97%. Moreover, the growth in [7] was 83.7%; in [8] it was 84.7%; in [9], 99%; in test [10] it was 69.7%; in test [12] it was 42.7%; in [13] it was 91%. The growth in test [14] was 65.4%; in [15], 73.2%; in test [16], 104%; in test [17] it was 52.8%.

For the compound `C#CCCCCCCC[C@@H]1OC(=O)[C@H]([C@@H](C)CC)NC(=O)[C@@H]([C@@H](C)CC)NC(=O)CC(=O)[C@@H]1C`, the growth in test [1] is 91.2%; in test [2], 93.8%; in test [3], 99.8%; in test [4], 88%; in [5] it was 99.3%; in test [6], 102%. The growth is 89.1% in test [7]; 103% in test [8]; 84.6% in test [9]; 99.2% in test [10]; 104% in test [11]; 107% in [12]. Moreover, the growth in test [13] is 101%; in test [14], 99%; in [15], 94.8%; in test [16], 109%; in test [17] it was 105%.

As for `COc1cc(-c2c3c(cn2CCN2CCCCC2)-c2oncc2CC3)cc(OC)c1OC`, the growth is 92.5% in test [1]; 108% in test [2]; 101% in test [3]; 85.3% in test [4]; 100% in test [5]; 93.7% in [6]. Further, the growth is 104% in test [7]; 113% in [8]; 99.3% in [9]; 97.3% in test [10]; 105% in [11]; 101% in [12]. The growth is 95.2% in test [13]; 91% in test [14]; 89.5% in [15]; 106% in test [16]; 107% in test [17].

Regarding `O=C(Oc1ccccc1)c1ccccc1Cl`, the growth was 104% in test [1]; 62.9% in [2]; 104% in test [3]; 90.7% in test [4]; 108% in test [5]; 101% in test [6]. In addition, the growth in [7] is 109%; in test [8], 97.3%; in test [10], 104%; in test [18] it was 100%; in [11], 96.8%; in [12], 103%. Besides, the growth was 104% in test [13]; 102% in test [14]; 102% in [15]; 108% in test [16]; 98.9% in [17].

Turning to `O=C(Nc1ccc(Cl)c(Cl)c1)O/N=C\c1c(Cl)ccc([N+](=O)[O-])c1Cl`, the growth in test [1] is -23.7% (active); in test [2], -52.7% (active); in [3] it was 8% (active); in test [4], 12.1%; in test [5], -65.8% (active); in test [6] it was 61.3%. The growth in test [7] was -45.8% (active); in test [8] it was -99.3% (active); in test [10], 16.5%; in test [18] it was -46.8% (active); in test [11] it was -6.07% (active); in test [12], -31% (active). Besides, the growth was -79.3% (active) in test [13]; -62.9% (active) in test [14]; -83.5% (active) in [15]; -64.7% (active) in test [16]; -71.8% (active) in [17].

For the compound `CC(=O)c1ccc2c(c1)c1ccccc1n2C`, the growth in test [1] is 77.9%; in [2] it was 93.2%; in [3], 95.4%; in test [4], 108%; in [5] it was 115%; in test [6] it was 96.5%. Also, the growth in test [7] is 87.6%; in test [8], 108%; in test [10] it was 91.2%; in test [18], 103%; in test [11], 96.1%; in test [12], 99.3%. In addition, the growth in test [13] was 113%; in test [14], 86.4%; in test [15], 96.7%; in test [16], 100%; in test [17], 97.9%.
